Experiment [1] is described as follows: HPAF-II 24hr Apoptosis Induction qHTS against the NCATS CANVASS Library (AID 1347356). Also: 0% is about no effect. The method in brief: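 Caspase-Glo 3/7 luminescence, read after 15 min room-temperature development, measures apoptosis in HPAF-II cells treated 24 h at 37 degrees C with an 11-point concentration series; 500 cells/well; doxorubicin control.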
Experiment [2] can be described thus: HPAF-II 18hr Apoptosis Induction qHTS against the NCATS CANVASS Library (AID 1347360). Also: 0% is about no effect. The method in brief: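 Luminescent DEVD-substrate signal, proportional to caspase activity, is measured in HPAF-II cells after 18-hour treatment across a concentration series; doxorubicin serves as control.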
Experiment [3] concerns NAD(P)H diaphorase (Clostridium kluyveri). The experiment can be described thus: Diaphorse counterscreen qHTS: Assay Interference Panel against the NCATS CANVASS Library (AID 1347362). Also: 0% is about no effect. The method in brief: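 Counterscreen for coupling-enzyme interference: resorufin fluorescence from resazurin/NADH turnover, read after 5 min at room temperature. Compounds were tested over an 11-point series after 15 min dark preincubation with diaphorase in PBS-Tween.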

The target of experiment [4] is Nuclear receptor subfamily 1 group I member 3 (Homo sapiens) (UniProt Q14994). As to the kind of experiment: qHTS for Constitutive Androstane Receptor (CAR) Agonist screened against the NCATS CANVASS Library (AID 1347373).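 Also: every well also contained 1.5 µM PK11195 alongside the test compound; 0% is about no effect.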 The method in brief:
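Agonist mode with 1.5uM PK11195 present: compounds for 24hr on HepG2-hCAR-CYP2B6 cells. CellTiter-Fluor fluorescence (ex 405, em 540 nm) gives viability; ONE-Glo luminescence reports CAR activation.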

The nature of experiment [5]: 10-beta competent E. coli microbial cell viability qHTS against the NCATS CANVASS Library (AID 1347376). Also: 0% is about no effect. The method in brief: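 Read-out: BacTiter-Glo ATP luminescence, taken 20 min after reagent addition. Beforehand, 10-beta competent E. coli at 0.2 OD had been incubated overnight at 37C with compounds at 11 concentrations.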
Experiment [6] can be described thus: DH5-alpha competent E. coli microbial cell viability qHTS against the NCATS CANVASS Library (AID 1347377). Conditions: outcome: dose series up to 46.1 µM unless noted. The method in brief: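 Bacterial viability as ATP-dependent luminescence (BacTiter-Glo), read after overnight 37 °C exposure of DH5-alpha competent E. coli to compounds in 11-point titration.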

The nature of experiment [7]: qHTS for Inflammasome Signaling Inhibitors: IL-1-beta AlphaLISA screen against the NCATS CANVASS Library (AID 1347379).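 Also: human THP-1 cells primed with LPS then triggered with ATP.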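 As to Potency: secreted IL-1B measured as AlphaLISA emission at 615 nm; potency is read from the fitted curve at half-maximal effect.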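 As to activity change, negative = inhibition: secreted IL-1B measured as AlphaLISA emission at 615 nm; % is scaled to controls: 0 for no effect and ±100 for the full control effect; lower signal means less IL-1B release which is the wanted effect.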 The method in brief:
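Secreted IL-1B from human THP-1 cells quantified by AlphaLISA 16 hr after compound addition (final up to 57.5 uM). A 1 hr compound pretreatment preceded inflammasome activation with 250 ng/mL LPS plus 1.25 mM ATP (final).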

Experiment [8] is described as follows: Cytotoxicity qHTS for assessment of Hepg2 cells membrane integrity screened against the NCATS CANVASS Library (AID 1347387). The method in brief:
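Membrane damage quantified as fluorescent LDH-release signal (ex 560, em 590 nm) in HepG2 cells treated 5 hr at 37C. qHTS format, 11 concentrations spanning 0.59 nM - 46 uM final, cells plated at 2000 per well the night before.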

The nature of experiment [9]: qHTS for Activators of p53 Stress Response Pathway screened against the NCATS CANVASS Library (AID 1347388). Also: potency is read from the fitted curve at half-maximal effect. The method in brief:
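Beta-lactamase reporter driven by p53 response elements in HCT-116 cells, read as the 460 nm/530 nm emission ratio after CCF4 loading, following 16 h of exposure to an 11-point series. Cell viability was measured in the same wells by CellTiter-Glo luminescence.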

The nature of experiment [10]: Redox Reaction Profiling qHTS: Assay Interference Panel against the NCATS CANVASS Library (AID 1347401).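 Also: 100% = activation by 2 µM chloranil control.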 The method in brief: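 Redox-cycling liability assessed as DTT-driven conversion of resazurin (5 uM, with 200 uM DTT, HEPES pH 7.3) to fluorescent resorufin. Fluorescence at 525/598 nm measured initially and after 15 min dark incubation.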
Experiment [11] can be described thus: HEK293 18hr Apoptosis Induction qHTS against the NCATS CANVASS Library (AID 1347357). Also: 0% is about no effect. The method in brief: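 Natural products applied to HEK293 for 18 hr; Caspase-Glo 3/7 readout.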
The nature of experiment [12]: HEK293 12hr Apoptosis Induction qHTS against the NCATS CANVASS Library (AID 1347361). Also: 0% is about no effect. The method in brief: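 Luminescent caspase-3/7 signal, proportional to enzyme activity, was recorded from HEK293 cultures in DMEM + 10% FBS treated for 12 hours with titrated natural products (11 points). Doxorubicin (0.1nM - 4uM) served as control.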
The target of experiment [13] is Nuclear receptor subfamily 1 group I member 3 (Homo sapiens) (UniProt Q14994). The experiment can be described thus: qHTS for Constitutive Androstane Receptor (CAR) Antagonist screened against the NCATS CANVASS Library (AID 1347372).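 Also: cells stimulated with 50 nM CITCO agonist so inhibition reflects antagonism; % is scaled to controls: 0 for no effect and ±100 for the full control effect.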 The method in brief: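 Antagonist mode: compound added alongside 50 nM CITCO to HepG2-hCAR-CYP2B6 reporter cells, 24hr at 37C. Viability by CellTiter-Fluor fluorescence, then CAR-driven luciferase by ONE-Glo luminescence.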
Nuclear receptor subfamily 1 group I member 3 (Homo sapiens), sequence (Q14994 whole entry, looked up): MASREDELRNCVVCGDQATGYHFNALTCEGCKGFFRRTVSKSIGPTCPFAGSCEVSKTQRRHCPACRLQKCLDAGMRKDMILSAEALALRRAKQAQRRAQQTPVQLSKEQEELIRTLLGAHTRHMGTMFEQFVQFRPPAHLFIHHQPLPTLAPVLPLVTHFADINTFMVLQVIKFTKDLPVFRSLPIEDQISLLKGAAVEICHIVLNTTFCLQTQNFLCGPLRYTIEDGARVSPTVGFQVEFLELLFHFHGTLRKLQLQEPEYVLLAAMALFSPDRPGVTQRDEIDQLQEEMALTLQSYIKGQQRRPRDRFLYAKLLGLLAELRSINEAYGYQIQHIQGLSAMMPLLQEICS

Experiment [14] is described as follows: qHTS to identify inhibitors of the type 1 interferon - major histocompatibility complex class I in skeletal muscle: primary screen against the NCATS Mechanism Interrogation Plate v5.0 (MIPE) Libary (AID 1347411). Also: nearly all actives have a fitted effect of over 65% in size. Also: potency is read from the fitted curve at half-maximal effect.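 As to activity change, negative = inhibition: plate controls were vehicle for no effect and reference inhibitor for full effect.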 The method in brief: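 Luminescence from CRISPR HiBit-tagged endogenous HLA-B in human myoblasts reported MHC class I level after 24 h of IFN-beta (4 ng/ml) plus compound. Compounds ran as 11-point 1:3 series, top 46 uM final.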

Experiment [15] can be described thus: Primary qHTS for inhibitors of nuclear receptor binding SET domain protein 2 (NSD2) in an isogenic RCH-ACV NSD2 p.E1099K mutant (9B) (AID 1645876). Also: potency is read from the fitted curve at half-maximal effect; nearly all actives have a fitted effect of over 70% in size.
Experiment [16] is described as follows: Primary qHTS for inhibitors of nuclear receptor binding SET domain protein 2 (NSD2) in an RCH-ACV wild type WT cells (2C) (AID 1645877). Also: potency is read from the fitted curve at half-maximal effect; nearly all actives have a fitted effect of over 70% in size.
For experiment [17], the target named is Glutathione peroxidase 1 (Homo sapiens) (UniProt P07203). The experiment can be described thus: Primary qHTS Assay for Inhibitors of Recombinant Selenoprotein Glutathione Peroxidase 1 (GPX1) (AID 1845191). Also: nearly all actives have a fitted effect of over 65% in size. The method in brief:
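NADPH consumption tracked by fluorescence at 340/450 nm between t=0 and t=15 min, room temperature. Final mix: 10 nM GPX1, 100 nM glutathione reductase, 1 mM GSH, 0.5 mM NADPH, 0.5 mM cumene hydroperoxide, 0.01% BSA; 30 min compound–enzyme preincubation.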

Experiment [18] has as its target Phospholipid hydroperoxide glutathione peroxidase GPX4 (Homo sapiens) (UniProt P36969). As to the kind of experiment: Primary qHTS Assay for Inhibitors of Recombinant Selenoprotein Glutathione Peroxidase 4 (GPX4) (AID 1845192). Also: % is scaled to controls: 0 for no effect and ±100 for the full control effect; nearly all actives have a fitted effect of over 65% in size. Conditions: outcome: dose series up to 50 µM unless noted. The method in brief: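 NADPH consumption followed by fluorescence at 340/450 nm, t=0 and after 15 min at room temperature. Reaction started with cumene hydroperoxide (0.5 mM final) after 30 min compound–GPX4 preincubation; final 200 nM GPX4, 100 nM GR, 1 mM GSH, 0.5 mM NADPH.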

Experiment [19] in a line: qHTS drug screen for cell cycle checkpoint inhibitors in PARPi-resistant BRCA-mutant ovarian cancer cell lines. (AID 1963452; calls by dose curve). Conditions: PEO1/OlaR viability, CellTiter-Glo luminescence, 96 h, stronger effect = lower value. The method in brief: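 PEO1, PEO4 and PEO1/OlaR ovarian cancer cells, 600 per well, exposed 96 h at 37C to a dilution series. Viability read by CellTiter-Glo luminescence, normalized to DMSO and empty wells; activity summarized as Z-AUC.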

Experiment [20] is described as follows: qHTS assay to identify inhibitors of the type 1 interferon - major histocompatibility complex class I in skeletal muscle: Counter screen cell viability and HiBit confirmation (AID 1347412). Also: nearly all actives have a fitted effect of over 60% in size. Also: potency is read from the fitted curve at half-maximal effect. As to activity change, negative = inhibition: % is scaled to controls: 0 for no effect and ±100 for the full control effect. The conditions noted are these: iHSKM muscle cells + IFN-b, HiBiT or CellTiter-Glo, 24 h. The method in brief:
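Human myoblast knock-in line, 4.0 ng/ml IFN-beta stimulation, 24 h compound treatment. Endpoints: HiBiT lytic luminescence (HLA-B level) and CellTiter Glo (ATP). Dosing 12 concentrations, 3-fold steps, 46 uM highest final.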

The mark [21] stands for this setting: measured here: PEO1 parental Z-AUC.

The structures appear in SMILES notation. Records with an inconclusive call do not appear. Calls of active or inactive are those of the source. Unless noted, calls follow the shape of the dose curve; as a rule, active = well fitted curve in the direction sought with a large enough effect; inconclusive = small, poorly fitted or top-dose-only effect, or another doubt; inactive = no such curve, though single readings can be large; an effect the other way counts as inactive or inconclusive.

Phospholipid hydroperoxide glutathione peroxidase GPX4 (Homo sapiens), sequence (P36969 whole entry, looked up): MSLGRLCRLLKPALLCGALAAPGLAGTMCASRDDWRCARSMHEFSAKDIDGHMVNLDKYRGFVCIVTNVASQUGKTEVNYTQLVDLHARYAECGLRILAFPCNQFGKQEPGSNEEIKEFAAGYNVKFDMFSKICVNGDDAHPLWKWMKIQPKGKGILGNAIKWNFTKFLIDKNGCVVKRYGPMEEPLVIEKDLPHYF
Glutathione peroxidase 1 (Homo sapiens), sequence (P07203 whole entry, looked up): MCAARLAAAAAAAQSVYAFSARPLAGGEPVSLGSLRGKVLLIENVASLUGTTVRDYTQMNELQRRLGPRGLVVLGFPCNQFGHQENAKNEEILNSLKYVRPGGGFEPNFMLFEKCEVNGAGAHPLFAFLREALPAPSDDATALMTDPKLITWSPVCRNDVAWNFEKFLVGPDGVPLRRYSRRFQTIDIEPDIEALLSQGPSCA

As for `C/C=C/c1cc2c(c(=O)o1)C(=O)[C@@H](O)[C@H](C)O2`, the compound was classed as inactive in experiment [1], in experiment [5], in experiment [6] and in experiment [8]. For the same compound, the Potency entry in experiment [2], in [3], in [4] and in experiment [10] was “inactive” throughout. Besides, the Potency is 21.7 µM (active) in [7] and 37.1 µM (active) in experiment [9].
`CC(C)[C@@H]1CC(=O)c2coc3c2[C@H]1C[C@@H](C)C3=O`: the call in [1], in experiment [12], in experiment [5], in [6] and in [8] was inactive. Also, the Potency entry in experiment [11], in experiment [2], in [3], in experiment [13], in experiment [4] and in experiment [7] was “inactive” in each case. Besides, the Potency entry in experiment [9] and in experiment [10] was “inactive” each time.
Regarding `CC[C@@H](c1cc(OC)c(OC)cc1OC)[C@H](C)[C@@H](/C(C)=C/c1cc(OC)c(OC)cc1OC)c1cc(OC)c(OC)cc1OC`, the outcome in experiment [1], in experiment [12], in [5], in experiment [6] and in [8] was inactive. Moreover, the Potency result in experiment [11], in experiment [2], in experiment [13], in [4], in [7] and in experiment [9] was “inactive” throughout. Also, the Potency result in experiment [10] is “inactive”.
Take `COC(=O)c1ccc([C@H]2c3[nH]c4ccccc4c3C[C@H](C(=O)OC)N2C(=O)CCl)cc1`: the Potency in [14] was 0.829 µM (active); in [15], 148 nM (active); in experiment [16], 148 nM (active); in experiment [20] (HiBiT), 496 nM (active); in experiment [20] (Viability), 787 nM (active). The Potency result in [17] and in [18] was “inactive” throughout. For the same compound, the Z-AUC in experiment [19] was -1.5 (inactive); in experiment [19] (setting [21]), 0.403; in experiment [19] (measured here: PEO4 Z-AUC), -0.118.
For the compound `CC[C@@H]1[C@H](C)[C@H](c2cc(OC)c(OC)cc2OC)[C@@H](C)[C@H](c2cc(OC)c(OC)cc2OC)[C@]12C=C(OC)C(=O)C=C2OC`, the compound was called inactive in [1], in [12] and in [8]. Moreover, the Potency entry in experiment [11], in experiment [13], in experiment [4] and in [10] was “inactive” throughout.
As to `C=C1C(=O)O[C@@H]2[C@H]3C(C)=CC[C@@]34O[C@@]4(C)CC[C@@H]12`, the Potency in experiment [14] was 16.5 µM (active); in experiment [15] it was 5250 nM (active); in [16], 4680 nM (active); in [20] (HiBiT), 12500 nM (active). The Potency result in [17] and in experiment [18] was “inactive” in each case. Further, the figures for the Z-AUC in experiment [19], in [19] (setting [21]) and in experiment [19] (measured here: PEO4 Z-AUC) were 0.243 (inactive), 0.182 and 0.342, respectively. For the same compound, in [20] (Viability, at 45.9 µM (top of the series)), the activity change, negative = inhibition is 49.2% (inactive).
As for `COc1ccc([C@@H]2c3cc4c(cc3C(=O)[C@H](C)C2C)OCO4)cc1OC` (stereo not given in full), the call in experiment [1], in experiment [12], in [5], in [6] and in experiment [8] was inactive. The Potency entry in [11], in experiment [2], in experiment [13], in [4], in experiment [7] and in [10] was “inactive” in each case. The Potency in experiment [9] is 11.7 µM (active).
Take `CN[C@@H](C)C(=O)N[C@@H]1C(=O)N(Cc2c(C)ccc3ccccc23)c2ccc(C#N)cc2N(C(C)=O)[C@H]1C`: the Potency result in experiment [14] is “inactive”.

Source of the values: PubChem BioAssay (NCATS).
